From PubChem BioAssay (NCI)
Values joined by “and” are separate entries in the source; they are usually repeats but may differ in a detail not shown here. Equal values may be shown once. The panel holds about 83,000 compounds, 20% with a hit somewhere; the sample as a whole holds those more often.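 Note: values are percent growth. 100 is the growth of untreated cells, values between 100 and 0 indicate rising inhibition; between -100 and 0 indicates cell death.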 Active and inactive are the calls of the source. Rule for the calls: active = growth percent below 10; inactive = the rest.

What was measured:
Experiment in all cases: NCI-60 one-dose screen, 48 h (100 = growth as untreated, 0 = no growth, -100 = all killed)
Conditions in all cases: 10 µM unless noted
T-47D breast = tested on: T-47D breast
BT-549 breast = tested on: BT-549 breast
MDA-MB-435 melanoma = tested on: MDA-MB-435 melanoma
SW-620 colon = tested on: SW-620 colon
MCF7 breast = tested on: MCF7 breast
HCT-116 colon = tested on: HCT-116 colon
HCC-2998 colon = tested on: HCC-2998 colon
KM12 colon = tested on: KM12 colon
MDA-MB-468 breast = tested on: MDA-MB-468 breast

Measured: growth

Oc1cncc(-c2ccc3ncnc(N4CCc5cc(F)c(Cl)cc54)c3c2)c1
inactive: T-47D breast 41.9% | BT-549 breast 73.1% | MDA-MB-435 melanoma 69.6% | SW-620 colon 62.8% | MCF7 breast 35.3% | HCT-116 colon 48.8% | HCC-2998 colon 51.7% | KM12 colon 61.4% | MDA-MB-468 breast 48.2%

CCc1ccccc1NC(=O)N/C(N)=N/c1nc2ccccc2s1
inactive: T-47D breast 55.8% | SW-620 colon 21.3% | MCF7 breast 11%
active: BT-549 breast -12% | MDA-MB-435 melanoma -46.7% | HCT-116 colon -26.2% | HCC-2998 colon 3.52% | KM12 colon -3.54% | MDA-MB-468 breast -21.2%

COc1ccc(NC(=O)Nc2nc3ccc([N+](=O)[O-])cc3s2)cc1
active: T-47D breast 4.2% | MCF7 breast 0.377% | KM12 colon 3.81% | MDA-MB-468 breast -7.85%
inactive: BT-549 breast 17.9% | MDA-MB-435 melanoma 23% | SW-620 colon 15% | HCT-116 colon 10.3% | HCC-2998 colon 19.2%

COc1cc(C=O)ccc1Oc1nc(Nc2ccc(F)cc2)nc(N(C)C)n1
inactive: T-47D breast 33.3% and 66.1% | BT-549 breast 77.3% and 16.5% | MDA-MB-435 melanoma 71.1% and 88.1% | SW-620 colon 94.4% and 50.4% | MCF7 breast 53.2% and 45.4% | HCT-116 colon 64.9% and 20.3% | HCC-2998 colon 108% and 75.6% | KM12 colon 99.3% and 68.5% | MDA-MB-468 breast 36.4% and 53.5%

FC(F)(F)c1cc2c(Cl)ncnc2n1CCN1CCOCC1
active: HCC-2998 colon -26.6%
inactive: T-47D breast 96.2% | BT-549 breast 60.6% | MDA-MB-435 melanoma 86.4% | SW-620 colon 59.9% | MCF7 breast 89% | HCT-116 colon 31.7% | KM12 colon 96.4% | MDA-MB-468 breast 40.1%

COc1cc(/C=C/C(=O)c2cnn(-c3cc(=O)[nH]c4ccccc34)c2C)cc(OC)c1OC
inactive: T-47D breast 10.7% | MDA-MB-435 melanoma 21.1% | SW-620 colon 24.4% | MCF7 breast 10.8%
active: BT-549 breast -4.19% | HCT-116 colon 5.92% | HCC-2998 colon -1.51% | KM12 colon 4.79% | MDA-MB-468 breast -35.3%

C/C(=N/O)c1ccc(NC(=O)CSc2nnc(-c3ccc4nc(-c5ccc(Cl)cc5)[nH]c4c3)o2)cc1
active: BT-549 breast -8.14%
inactive: T-47D breast 97.8% | MDA-MB-435 melanoma 18.3% | SW-620 colon 67.4% | MCF7 breast 55.3% | HCT-116 colon 69% | HCC-2998 colon 128% | KM12 colon 36.4% | MDA-MB-468 breast 122%

COc1cc(/C=C/C(=O)c2cnn(-c3cc(=O)[nH]c4ccc(Cl)cc34)c2C)cc(OC)c1OC
active: T-47D breast -31.4% | BT-549 breast -47% | MDA-MB-435 melanoma -9.26% | SW-620 colon -45.8% | MCF7 breast -37.6% | HCT-116 colon -67.6% | HCC-2998 colon -93.5% | KM12 colon -28.4% | MDA-MB-468 breast -83.1%

O=C(Nc1nc2ccc([N+](=O)[O-])cc2s1)Nc1ccc(Cl)cc1Cl
inactive: T-47D breast 20.7% | BT-549 breast 65.3% | MDA-MB-435 melanoma 60.3% | SW-620 colon 75.9% | MCF7 breast 36% | HCT-116 colon 22.5% | HCC-2998 colon 69.4% | KM12 colon 60.2% | MDA-MB-468 breast 29.1%
